tim10-1 inh: growth inhibitors of tim10-1 mutant yeast | S. cerevisiae tim10-1 ts strain growth, BacTiter-Glo, 24 h | inhibition, % at 20 µM | 2.2% of 330,000 active;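 active means inhibition of at least 40%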;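 further: mutant grown at 25 °C; 0% = DMSO wells with yeast and 100% = wells holding no yeast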
tim23-1 inh: inhibits growth of tim23-1 mutant yeast. S. cerevisiae tim23-1 growth, BacTiter-Glo luminescence, 24 h. inhibition, % at 20 µM. 1.3% of 330,000 active. AID 463212;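 active means growth inhibition of the mutant yeast at or above 50%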;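 further: temperature-sensitive mutant grown at 25 °C; plate controls were DMSO-treated mutant yeast for no effect and medium wells lacking yeast for full effect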
TIM10 inh: inhibits growth of TIM10 yeast strain | inhibition, % at 10 µM | S. cerevisiae TIM10 strain growth, BacTiter-Glo luminescence, 24 h | AID 463195 | 1.4% of 330,000 active;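 active means inhibition of 40% or more at the single tested concentration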;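 further: wild-type TIM10 isogenic control strain grown at permissive 25 °C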
NLRP3 yeast inh: blocks the NALP3 inflammasome reconstituted in yeast. AID 2825. Yeast reconstituted NLRP3/ASC/caspase-1, beta-gal luminescence, 24 h. inhibition, % at 10 µM. 0.39% of 330,000 active;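 active means inhibition of 50% or more; inactive means inhibition below 50%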;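 further: plate controls were induced DMSO wells for no effect and uninduced yeast grown without galactose for full effect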
PfHsp90 yeast 2: growth inhibition of yeast expressing Plasmodium Hsp90 | inhibition, % at 9.4 µM | S. cerevisiae expressing PfHsp90, BacTiter-Glo ATP, 48 h; yeast lacking PDR1 and PDR3 efflux regulators | 0.32% of 310,000 active;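 active means every replicate shows inhibition above about 80%, whatever the replicate mean, limit read from the data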;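 further: 0% = DMSO neutral controls and 100% = 20 µM radicicol positive controls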
tim10 confirm: confirmation of TIM10 yeast growth inhibitors | shares compounds with TIM10 inh | S. cerevisiae tim10 strain growth, BacTiter-Glo luminescence, 24 h | inhibition, % at 10 µM | 63% of 4,600 active | AID 463215;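 active means inhibition of yeast growth at or above a set limit in either of two replicates at 10 µM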;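 further: this counterscreen used the strain with wild-type TIM10; 0% = yeast with DMSO and 100% = medium wells lacking yeast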
The depositor's hits bear a star; · = not tested or not shown. Most compounds without a hit are left out; they make up all but 3.7% or so of the library.

SMILES | tim10-1 inh | tim23-1 inh | TIM10 inh | NLRP3 yeast inh | PfHsp90 yeast 2 | tim10 confirm
CC(=O)OCC=C1CCC2C3CC(C)C4=CC(=O)CCC4(C)C3C(O)CC12C (stereo not drawn) | · | · | · | · | -10.5 | ·
CSc1nc(-c2ccccc2)nn1C(=O)c1ccc(Cl)cc1 | 30.2 | 36.7 | 48.5* | 10.6 | 1.9 | -24.3
CCN(CCNC(=O)C1CCCN(c2ncnc3c2nc2n3CCCCC2)C1)Cc1ccccc1 (stereo not drawn) | 2.4 | 1.1 | 71.1* | 0.1 | 2.2 | 0.8
COc1ccc(CNC(=O)c2nn(-c3ccccc3)cc2OC)cc1 | -26.2 | 24.4 | 23.6 | 7.5 | 6.2 | ·
COc1ccc(Br)cc1S(=O)(=O)Nc1ccc(Cl)cn1 | -37.6 | 1.7 | -44.7 | 8.1 | -3.4 | ·
CC1CCc2c(sc3ncnc(SCC(=O)c4ccccc4)c23)C1 (stereo not drawn) | 6.2 | 6.7 | 0.4 | 9.4 | 15.9 | ·
O=C(c1ccccc1)C1C(c2ccccc2)C1[N+](=O)[O-] (stereo not drawn) | 4.2 | 8.9 | -2.5 | -55.9 | -46.6 | ·
COC(=O)C1=C(C)N(c2ccc(C)c(C)c2)/C(=C/c2ccco2)C1=O | 37.5 | 38.3 | 48.4* | -1.9 | 10.2 | 47.3*
O=C(Nc1ccc2c(c1)CCC2)c1cc2ccccc2o1 | 20.4 | 44.3 | 55.8* | 38.5 | 14.9 | -17.7
Cc1ccc(S(=O)(=O)Cc2cc(F)c([N+](=O)[O-])cc2[N+](=O)[O-])cc1 | 29.2 | -8.4 | 89.0* | 14.6 | 73.3 | 68.4*
CC(C)NC(=O)N(C)C[C@@H]1Oc2c(NC(=O)C3CCOCC3)cccc2C(=O)N([C@@H](C)CO)C[C@H]1C | -8.3 | -21.0 | 96.6* | 4.8 | -14.3 | -10.1
Cc1cccc(NC(=O)C(Cc2ccccc2)c2nn[nH]n2)c1C (stereo not drawn) | -13.3 | -3.4 | -2.1 | 10.6 | 10.8 | ·
N#Cc1nc(-c2cccs2)oc1NCCN1CCOCC1 | 9.6 | -2.2 | -3.2 | 8.5 | · | ·
CCOC(=O)C(c1ccccc1)C(Nc1ccc(F)cc1)c1ccccn1 (stereo not drawn) | 21.4 | 32.7 | 1.4 | 7.8 | 0.7 | ·
CCCCCCn1cnc2c(oc3nc4c(cc32)CCCC4)c1=O | 8.5 | 10.9 | 43.2* | 17.9 | -0.3 | -2.2
CCOC(=O)c1ccc(NC(=O)CSc2ccc(-c3ccccn3)nn2)cc1 | -6.9 | 7.8 | 9.8 | 13.9 | 27.9 | ·
Nc1ccc(-c2nc3ccc(-c4nc5ccccc5o4)cc3[nH]2)cc1 | 31.3 | 31.5 | 54.9* | 47.3 | 9.4 | 0.3
CC(C)Oc1ccc(C(=O)Nc2ccc(N(C)C)cc2)cc1 | 14.5 | 24.2 | 50.1* | 27.3 | 9.0 | -22.0
COc1ccc(N2CCC(CNC(=S)Nc3c(C)cc(C)cc3C)C2)cc1 (stereo not drawn) | -0.3 | 48.5 | 40.1* | 11.6 | -26.1 | 55.7*
COC(=O)CCC[C@H]1CC2(C[C@H](CCCO[Si](C)(C)C(C)(C)C)N1C(=O)OC(C)(C)C)OCCO2 | 20.4 | 16.5 | 15.5 | 23.7 | 7.2 | ·
Cc1ccc(-n2[nH]c(C)c(C=Nc3ccc4[nH]c(=O)[nH]c4c3)c2=O)cc1 | 0.3 | -0.1 | -4.4 | -1.0 | 9.1 | ·
COc1cc(C(=O)NCCNC(=O)C2CCCNC2=O)cc(OC)c1OC (stereo not drawn) | 9.5 | 10.8 | 40.3* | 14.7 | 23.8 | -11.9
Cc1ccc(C(=O)C(C(=O)/C=C/c2ccccc2)=C2SCCCS2)cc1 | 36.7 | 31.6 | 51.7* | 20.8 | 18.6 | -16.1
Cc1ccc(S(=O)(=O)N/N=C2/CC(c3ccccc3)Oc3ccccc32)cc1[N+](=O)[O-] (stereo not drawn) | 20.1 | 14.5 | 27.9 | -2.6 | -32.1 | ·
NCCNc1ccc([N+](=O)[O-])c(Sc2nc3ccccc3[nH]2)c1 | 12.5 | 14.1 | 10.4 | 8.2 | 6.6 | ·
SMILES | tim10-1 inh | tim23-1 inh | TIM10 inh | NLRP3 yeast inh | PfHsp90 yeast 2 | tim10 confirm
CC(=O)Nc1cc(C(=O)N2CCc3ccccc3C2)ccc1Sc1ccc(Cl)cc1 | 35.1 | 42.5 | 41.6* | 14.9 | 3.8 | -9.3
Cc1nc(SCCCSc2n[nH]c(C)n2)n[nH]1 | 4.6 | 7.4 | -16.2 | -19.1 | -7.3 | ·
COc1ccc(CCn2c(C)cc(C(=O)CCl)c2C)cc1OC | -3.0 | 47.6 | 42.4* | -31.6 | 1.5 | 43.6*
COc1ccccc1-c1coc2cc(O)cc(O)c2c1=O | 32.5 | 41.2 | 41.8* | 38.8 | 1.1 | 23.5
CCC(C)(C)C1CCC(=NNC(=S)Nc2cccnc2)CC1 (stereo not drawn) | 32.6 | 45.5 | 41.5* | 36.0 | -26.9 | 45.2*
COc1nccc(C(F)(F)F)c1C(=O)NC(=O)Nc1c(C)cccc1C | 7.3 | 13.0 | 40.3* | -27.1 | 0.0 | 5.5
CC(C)CCC1(C)NC(=O)N(CC(=O)c2ccc[nH]2)C1=O (stereo not drawn) | 3.4 | 15.2 | 11.2 | 23.9 | 9.9 | ·
COC(=O)[C@@H](NC(=O)NCCC1=CCCCC1)C(C)C | 10.0 | 6.2 | 49.1* | 4.5 | 1.3 | -16.0
CCN1C/C(=C/c2ccc(OC)c(O)c2)C(=O)/C(=C/c2ccc(OC)c(O)c2)C1 | 27.4 | 39.8 | 49.6* | 38.1 | 10.4 | 44.8*
CCc1[nH]nc2c1C(c1ccsc1)C(C#N)=C(N)O2 (stereo not drawn) | 11.6 | 26.8 | 23.8 | 10.4 | 8.8 | ·
O=c1c2ccccc2sn1-c1ccc(F)cc1 | 30.3 | 35.2 | 55.3* | 3.4 | 7.3 | 64.5*
COc1cc(NC(=O)c2ccccc2)cc(OC)c1 | 22.6 | 43.2 | 67.7* | 47.0 | -4.1 | 46.3*
COC(=O)c1c(NC(=O)c2nc3ccccc3s2)sc2c1CC(C)(C)NC2(C)C | 29.8 | 40.1 | 55.2* | 15.2 | 15.2 | 36.0*
Cc1ccccc1OCCn1cnc2cc([N+](=O)[O-])ccc2c1=O | 34.8 | 27.7 | 42.2* | 11.3 | -68.9 | 1.1
CC12CCC(=O)C=C1CCC1C2C(O)CC2(C)C1CCC2(O)C(=O)COC(=O)COCC(=O)O (stereo not drawn) | · | · | · | · | 0.7 | ·
CC(C)c1ccccc1OCC(O)CN1CCN(S(=O)(=O)c2ccc([N+](=O)[O-])cc2)CC1 (stereo not drawn) | 34.9 | 38.7 | 40.1* | 13.9 | -5.8 | 52.3*
CCOC(=O)c1c(C)oc2c1c(C=NCc1ccccn1)c(O)c1ccccc12 | · | · | · | · | 18.9 | ·
O=C(c1ccc([N+](=O)[O-])s1)N1CCN(c2ccc(C(F)(F)F)cn2)CC1 | 9.6 | 32.3 | 42.3* | 7.3 | 10.0 | 26.9
COc1ccccc1CN(Cc1nc2ccccc2c(=O)[nH]1)C(=O)Nc1ccccc1C | 24.7 | 26.5 | 13.2 | -4.0 | -2.8 | ·
CC(/C=N/n1c(-c2cccnc2)n[nH]c1=S)=C\c1ccccc1 | 31.1 | -20.4 | 5.6 | 11.8 | 6.3 | ·
CCCN(C(=O)CSc1ncnc2sccc12)c1c(N)n(Cc2ccccc2)c(=O)[nH]c1=O | -7.7 | -7.4 | 2.3 | 11.0 | 0.2 | ·
OCCNC(=S)Nc1ccc(Cl)c(Cl)c1 | 29.5 | 0.2 | -11.0 | -3.4 | -18.6 | ·
O=S(Cc1ccc(Br)cc1)Cc1nnc(SCc2c(Cl)cccc2Cl)n1-c1ccccc1 (stereo not drawn) | 25.7 | 41.5 | 41.0* | 11.8 | 8.7 | 22.9
CC(=O)Nc1ccc(S(=O)(=O)N(C)c2ccc(OCC(=O)NCCc3ccccc3F)cc2)cc1 | · | · | · | · | -7.9 | ·
O=C(NCCc1cccc(Cl)c1)c1ccc(OC2CCN(Cc3ccccn3)CC2)cc1 | 9.1 | 14.2 | 2.7 | 16.1 | 5.7 | ·
Clc1cc(CSc2ccccc2)nc(-c2ccccc2)n1 | 5.0 | -5.4 | 3.1 | 12.4 | 10.0 | ·

Assay outcomes (PubChem BioAssay)
